{
  "source": "PubChem BioAssay AID504727",
  "about": "(Broad Institute, 2011)",
  "note": "The source made the active and inactive calls.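 Rule for the calls: active = fitted half-maximal concentration AC50 at or below ten times the highest valid tested dose, with signal falling as DNA is displaced (actives reach about 34 µM in these data); inconclusive = flat fit at moderate signal loss, or poor fit quality; inactive = the rest, including signal rising instead of falling.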",
  "data": [
    {"test": "DNA intercalators displacing acridine orange, dose response, artefact control for KSHV LANA DNA-binding inhibitor project, biochemical, fluorescence polarization, cherry-picked samples, set 2 (AID 504727);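 for activity change, negative = DNA displacement: 0% = median of neutral control wells and -100% = mitoxantrone positive control wells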", "settings": "AC50: Acridine orange-DNA displacement; series mostly up to 35 µM; activity change, negative = DNA displacement: at the top concentration", "values": [
      {"compound": "Cn1c(=O)oc2cc(S(=O)(=O)CCC(=O)N3CCN(c4ccccc4F)CC3)ccc21", "activity change, negative = DNA displacement": "-10% (inactive)"},
      {"compound": "N#C/C(=C\\c1ccc(-c2ccccc2[N+](=O)[O-])o1)C(N)=O", "activity change, negative = DNA displacement": "2.11% (inactive)"},
      {"compound": "Cc1cc(C)n2nc(C(=O)OC(C)C(=O)c3cc(C)c(C)cc3C)nc2n1", "note": "(centres undefined)", "activity change, negative = DNA displacement": "3.62% (inactive)"},
      {"compound": "COc1cccc2c1NC(C(=O)O)C1CC=CC21", "note": "(centres undefined)", "activity change, negative = DNA displacement": "3.22% (inactive)"},
      {"compound": "Oc1ccc2ccc3cccc[n+]3c2c1", "AC50": "1.42 µM (active)"},
      {"compound": "CC1(C)CCCN(C(=O)c2coc(=O)c(Br)c2)C1", "activity change, negative = DNA displacement": "6.71% (inactive)"},
      {"compound": "Cc1cc(C)nc(SCC(=O)N/N=C/c2cc(C)n(-c3ccccc3C)c2C)n1", "activity change, negative = DNA displacement": "-4.94% (inactive)"},
      {"compound": "CCc1ccc(N2CC(C(=O)OCC(=O)N(CC)c3c(N)n(Cc4ccccc4)c(=O)[nH]c3=O)CC2=O)cc1", "note": "(centres undefined)", "activity change, negative = DNA displacement": "1.35% (inactive)"},
      {"compound": "COc1ccc(OC)c(-c2c3cc(O)c(=O)cc-3oc3cc(O)c(O)cc23)c1", "AC50": "1.62 µM (active)"},
      {"compound": "CCOc1ccc(-n2c(Cc3cc(=O)[nH]c(=O)[nH]3)nnc2SCc2cccnc2)cc1", "activity change, negative = DNA displacement": "2.46% (inactive)"},
      {"compound": "NC(=S)N/N=C/c1ccc(-c2ccc([N+](=O)[O-])cc2)o1", "activity change, negative = DNA displacement": "16.8% (inactive)"},
      {"compound": "COc1ccc2c3c(cccc13)C(=O)CC2", "AC50": "6.92 µM (active)"},
      {"compound": "CCOC(=O)CN1NC2(CCCCCC2)NC1=S", "activity change, negative = DNA displacement": "7.74% (inactive)"},
      {"compound": "Cc1nn(C)c(C)c1N1C(=O)c2cccc3c(N)ccc(c23)C1=O", "AC50": "0.768 µM (active)"},
      {"compound": "CCN(CC(=O)Nc1ccc(OC)cc1)C(=O)c1cc([N+](=O)[O-])ccc1N1CCOCC1", "activity change, negative = DNA displacement": "-1.23% (inactive)"},
      {"compound": "O=C(O)c1cccc(-n2cccc2/C=C/[N+](=O)[O-])c1", "activity change, negative = DNA displacement": "5.04% (inactive)"},
      {"compound": "S=c1c2c(nc3nc[nH]n13)CCC2", "activity change, negative = DNA displacement": "2.23% (inactive)"},
      {"compound": "Cc1cc(NC(=O)CCC(=O)N(CCC(C)C)C(C(=O)NC2CCCC2)c2cccnc2)no1", "note": "(centres undefined)", "activity change, negative = DNA displacement": "2.2% (inactive)"},
      {"compound": "COC(=O)C(NC(=O)C(C)NC(=O)OCc1ccccc1)C(C)C", "note": "(centres undefined)", "AC50": "> 35 µM (inactive)"},
      {"compound": "O=C(Cn1ncc(N2CCCC2)c(Cl)c1=O)c1ccc(Cl)cc1", "activity change, negative = DNA displacement": "4.33% (inactive)"},
      {"compound": "Cc1ccc(NS(=O)(=O)c2ccc(C(=O)NCCCN3CCCC3=O)cc2)cc1", "activity change, negative = DNA displacement": "2.52% (inactive)"},
      {"compound": "CCN(CC)CCCNc1ccc2ncn3c4ccc(O)cc4c(=O)c1c23", "AC50": "6.91 µM (active)"},
      {"compound": "O=C1/C(=C/c2ccco2)SC(=S)N1c1cccnc1", "activity change, negative = DNA displacement": "7.68% (inactive)"},
      {"compound": "COc1ccc(CCNC(=O)CCCNC(=O)Cn2cnc3sc(C)c(C)c3c2=O)cc1OC", "activity change, negative = DNA displacement": "4.76% (inactive)"},
      {"compound": "CCCn1c(SCC(=O)NCc2cccs2)nc2c1c(=O)n(C)c(=O)n2C", "activity change, negative = DNA displacement": "5.06% (inactive)"},
      {"compound": "COC(=O)C1=COC(C)C2CN3CCc4c([nH]c5ccccc45)C3CC12", "note": "(centres undefined)", "activity change, negative = DNA displacement": "0.065% (inactive)"},
      {"compound": "CN1C(=O)NC(c2ccccc2[N+](=O)[O-])C2=C1CCCC2=O", "note": "(centres undefined)", "AC50": "29.7 µM (active)"},
      {"compound": "CN(C)S(=O)(=O)c1cccc(N2C(=O)CC3(CCCCC3)CC2=O)c1", "activity change, negative = DNA displacement": "3.65% (inactive)"},
      {"compound": "Cc1nc2ccccc2n2c(O)c(CC(=O)O)cc12", "AC50": "10.2 µM (active)"},
      {"compound": "C=CCOC(=O)C1=C[C@H](c2csc3ccccc23)C[C@H](OCc2ccc(CO)cc2)O1", "activity change, negative = DNA displacement": "3.64% (inactive)"},
      {"compound": "O=C(C1CCCO1)N1CCN(c2ncccn2)CC1", "note": "(centres undefined)", "activity change, negative = DNA displacement": "4.25% (inactive)"},
      {"compound": "O=C1C=CC2=C3c4cc(O)c(O)cc4CC3(O)COC2=C1O", "note": "(centres undefined)", "activity change, negative = DNA displacement": "-14.1% (inactive)"},
      {"compound": "O=c1[nH]c2c(s1)C=Nc1ccccc1N2", "AC50": "6.39 µM (active)"},
      {"compound": "O=C(CCNc1ccc(Cc2ccncc2)cc1)c1cccc([N+](=O)[O-])c1", "activity change, negative = DNA displacement": "-1.92% (inactive)"},
      {"compound": "CCN1/C(=C2/SC(=S)N(NC(C)=O)C2=O)Sc2ccc(OC)cc21", "AC50": "18.8 µM (active)"},
      {"compound": "Nc1ccc2c(O)cc(S(=O)(=O)O)cc2c1", "activity change, negative = DNA displacement": "0% (inactive)"},
      {"compound": "c1ccc(-c2cn3nc(-c4ccccc4)c(-c4ccccc4)nc3n2)cc1", "AC50": "23 µM (active)"},
      {"compound": "CCC(=O)Oc1ccc2c(c1)O/C(=C\\c1ccco1)C2=O", "activity change, negative = DNA displacement": "-9.88% (inactive)"},
      {"compound": "O=C(c1cnn2c(-c3ccccc3)cc(-c3ccccc3)nc12)N1CCN(Cc2ccccc2)CC1", "activity change, negative = DNA displacement": "5.71% (inactive)"}
    ]}
  ]
}
